Mtb hypoxia inh: Mtb hypoxia fluorescent reporter inhibition | M. tuberculosis hypoxia-regulated fluorescent reporter, fluorescence | fluorescence inhibition, % (test concentration not listed) | actives 0.1% (n = 300,000) | AID 1159583; in the data active = fluorescence inhibition mostly above about 23%, no sharp cut-off; inactive = mostly below about 17%
FadD28 FP inh: M. tuberculosis FadD28 bisubstrate binding inhibition | actives 0.22% (n = 360,000) | inhibition, % at 12.5 µM | FadD28 bisubstrate probe binding, fluorescence polarization; in the data active = inhibition above about 8.5%, passing the limit was not always enough; inconclusive = no clear call, values can overlap the other calls
Rv3671c inh: inhibits the M. tuberculosis serine protease Rv3671c. P9WHR9. inhibition, % at 5.96 µM. actives 0.048% (n = 320,000); in the data active = inhibition above about 38%;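 also: extracellular domain of Rv3671c used as enzyme; 0% = enzyme with DMSO and 100% = no enzyme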
Target sequence (P9WHR9 whole entry, looked up, the tested form may be a part): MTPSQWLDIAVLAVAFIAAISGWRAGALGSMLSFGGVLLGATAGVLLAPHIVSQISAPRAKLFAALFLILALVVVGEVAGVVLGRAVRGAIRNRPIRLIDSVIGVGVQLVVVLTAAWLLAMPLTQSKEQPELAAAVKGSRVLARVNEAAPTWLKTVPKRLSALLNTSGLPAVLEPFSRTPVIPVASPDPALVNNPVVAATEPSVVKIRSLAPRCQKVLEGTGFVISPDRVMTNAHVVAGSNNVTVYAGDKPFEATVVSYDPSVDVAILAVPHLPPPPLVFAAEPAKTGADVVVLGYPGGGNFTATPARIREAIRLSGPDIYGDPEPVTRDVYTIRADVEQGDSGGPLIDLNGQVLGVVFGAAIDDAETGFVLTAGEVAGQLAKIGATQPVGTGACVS
GDH-TPI counter: counter-screen for M. tuberculosis FBA inhibitors: GDH-TPI coupled enzymes. GDH-TPI coupled enzyme counterscreen, NADH absorbance. inhibition, % at 4.8 µM. actives 1.2% (n = 360,000). AID 588335; in the data active = inhibition above about 30%;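 also: 0% = DMSO wells and 100% = wells lacking the enzyme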
Mtb FBA inh: Mtb fructose-bisphosphate aldolase inhibition; P9WQA3; purified M. tuberculosis FBA, fluorescence read-out; inhibition, % at 1 µM; actives 2.3% (n = 360,000); in the data active = inhibition above about 27%;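 also: 0% = vehicle and 100% = reference inhibitor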
UGM FP inh: inhibitors of M. tuberculosis UDP-galactopyranose mutase; inhibition, % at 10 µM; purified UGM, fluorescence polarization probe displacement; P9WIQ1; actives 0.06% (n = 320,000); in the data active = inhibition above about 10%, passing the limit was not always enough; inconclusive = no clear call, values can overlap the other calls
* = called active by the depositor. Rows were chosen to be rich in hits. Some 3.5% of all compounds tested hit in one or more screens of this group.

`O=C(CN1C(=O)NC2(CCCC2)C1=O)Oc1ccc2ccc(=O)oc2c1` gave Mtb hypoxia inh 1.6, FadD28 FP inh 0.8, Rv3671c inh 10.6, GDH-TPI counter 26.5 and UGM FP inh -1.8.
Cc1cc2oc(=O)c3c(c2cc1OCc1nn[nH]n1)CCCC3 was read as Mtb hypoxia inh 3.1, FadD28 FP inh -5.1, Rv3671c inh -7.7, GDH-TPI counter 14.1, Mtb FBA inh 14.8 and UGM FP inh 3.6.
Screening O=C(O)CCC(=NNc1ccc(S(=O)(=O)N2CCOCC2)cc1[N+](=O)[O-])c1cccs1 returned Mtb hypoxia inh 21.0.
For CN(C)c1ccc(/C=C2/C(=N\O)C3CCN2CC3)cc1 the results were FadD28 FP inh -0.3, Rv3671c inh 0.0, GDH-TPI counter 51.7*, Mtb FBA inh 0.8 and UGM FP inh -1.4.
For CCN(CC)N=Nc1[nH]nc2nc(C)cc(C)c12 the results were Mtb hypoxia inh 12.0, FadD28 FP inh 0.9, Rv3671c inh 7.5, GDH-TPI counter 31.6*, Mtb FBA inh -9.3 and UGM FP inh -2.4.
`CNc1oc(/C=C/c2cccc(OC)c2)nc1C#N` gave Mtb hypoxia inh 7.4, FadD28 FP inh 0.8, Rv3671c inh 3.6, GDH-TPI counter 28.0, Mtb FBA inh active and UGM FP inh -0.3.
S=C(NCCN1CCOCC1)NN=Cc1cccs1 was read as Mtb hypoxia inh 19.1.
`Cc1ccc(S(=O)(=O)NN=Cc2ccc(C(=O)O)cc2)cc1` gave Mtb hypoxia inh 7.0.
`O=C(NC1CC1)C1=CC(c2c[nH]c3ccccc23)CC(OCCCCO)O1` (stereo not given) gave Mtb hypoxia inh 2.8.
Screening Cc1cc(C(=O)N/N=C/c2ccc[nH]2)n[nH]1 returned FadD28 FP inh -0.1, Rv3671c inh 9.2, GDH-TPI counter 39.1*, Mtb FBA inh -3.7 and UGM FP inh -1.4.
`COc1ccc(N=CC2=C(O)CCCC2=O)cc1` gave Mtb hypoxia inh 5.1, FadD28 FP inh -3.3, Rv3671c inh -1.6, GDH-TPI counter 37.0*, Mtb FBA inh -2.5 and UGM FP inh -3.5.
Screening O=C(NN=Cc1ccc2c(c1)OCO2)C(=O)Nc1cccc(Cl)c1 returned Mtb hypoxia inh -1.6.
For CCc1noc(C)c1C(=O)NNC(=O)COc1ccc(C)cc1 the results were Mtb hypoxia inh -5.6, FadD28 FP inh 20.2*, Rv3671c inh 5.0, GDH-TPI counter 5.8, Mtb FBA inh 0.2 and UGM FP inh 1.4.
For Oc1ccc(C2C=C(c3ccc(F)cc3)Nc3ncnn32)cc1 (stereo not given) the results were Mtb hypoxia inh -6.6, FadD28 FP inh -2.0, GDH-TPI counter 13.9 and Mtb FBA inh 3.1.
For CCN(CC)c1ccc(/C=C2\C(=O)NC(=S)N(c3ccc(OC)cc3OC)C2=O)o1 the results were Mtb hypoxia inh 53.9*, FadD28 FP inh -3.7, Rv3671c inh -13.0, GDH-TPI counter -0.7, Mtb FBA inh -31.9 and UGM FP inh 3.6.
`CC(CC(C)C)=NNc1ccc([N+](=O)[O-])cc1[N+](=O)[O-]` gave Mtb hypoxia inh 12.6.
`COc1ccc2c(CC(=O)N[C@@H](Cc3c[nH]c4ccccc34)C(=O)O)cc(=O)oc2c1` gave Mtb hypoxia inh -2.7, FadD28 FP inh 0.4, Rv3671c inh -0.7, GDH-TPI counter 27.0, Mtb FBA inh 21.6 and UGM FP inh -0.1.
CCOC(=O)CN1C(=O)S/C(=C\c2ccc(-c3ccc(C(=O)O)c(Cl)c3)o2)C1=O was read as Mtb hypoxia inh -2.6, FadD28 FP inh -0.5, Rv3671c inh -1.4, GDH-TPI counter 9.2, Mtb FBA inh -1.2 and UGM FP inh 2.1.
For Cc1ccc(C(=O)NN=C/C=C/c2ccc(Br)cc2)cn1 the results were Mtb hypoxia inh 5.0.
`Cc1cc2nc3c(=O)[nH]c(=S)[nH]c3nc2cc1NC(=O)C(F)(F)F` gave Mtb hypoxia inh -2.2, FadD28 FP inh 0.8, Rv3671c inh 20.9, GDH-TPI counter 2.6, Mtb FBA inh -11.2 and UGM FP inh 18.8*.
Screening Cc1ccc(-c2cnc(-c3ccncc3)o2)cc1 returned Mtb hypoxia inh 10.7, FadD28 FP inh -2.5, Rv3671c inh -3.9, GDH-TPI counter 19.2, Mtb FBA inh active and UGM FP inh 2.3.
Screening Cc1cc(=O)oc2cc(O)cc(O)c12 returned FadD28 FP inh -1.9, GDH-TPI counter 6.3 and Mtb FBA inh 196.2*.
`COc1cccc(C=Nn2cncn2)c1OCC#N` gave Mtb hypoxia inh 2.4.
Screening Cn1c(C(=O)NCC2CCCO2)cc2c(=O)n3ccccc3nc21 (stereo not given) returned Mtb hypoxia inh 7.6, FadD28 FP inh -2.6, Rv3671c inh 0.5, GDH-TPI counter 13.8, Mtb FBA inh active and UGM FP inh 0.9.
Screening Cc1cc(=O)oc2c3c(cc(OCC(=O)Nc4ccc(CCO)cc4)c12)OC(C)(C)CC3 returned FadD28 FP inh -8.5, Rv3671c inh -19.3, GDH-TPI counter 21.6, Mtb FBA inh 156.5* and UGM FP inh 1.6.
Screening CCOC(=O)C(C#N)=CN1CCNc2ccccc21 returned Mtb hypoxia inh 12.3, FadD28 FP inh -0.9, GDH-TPI counter 31.0* and Mtb FBA inh 2.2.
Screening COc1cccc(N2C(=O)NC(=O)/C(=C/c3ccc4c(c3)Cc3ccccc3-4)C2=O)c1 returned Mtb hypoxia inh 5.9, FadD28 FP inh -3.5, Rv3671c inh -8.3, GDH-TPI counter 0.0, Mtb FBA inh 6.1 and UGM FP inh 2.8.
Screening COc1ccc(C=NOCC(=O)OCC(=O)N(C)c2ccccc2)cc1 returned Mtb hypoxia inh 2.2.
Screening Oc1oc(-c2ccccc2)nc1C=Nc1nccs1 returned Mtb hypoxia inh 10.8.
For CC(C=NO)Cc1ccc2c(c1)OCO2 (stereo not given) the results were Mtb hypoxia inh 9.5.
COc1ccc(CNc2oc(-c3cccc4ccccc34)nc2P(=O)(OC)OC)cc1 was read as Mtb hypoxia inh -3.4, FadD28 FP inh -2.5, Rv3671c inh -1.3, GDH-TPI counter 6.6, Mtb FBA inh active and UGM FP inh -1.5.
`COCCNc1c2c(c(C#N)c3nc4ccccc4n13)CCCC2` gave Mtb hypoxia inh 8.2, FadD28 FP inh 0.2, Rv3671c inh 4.9, GDH-TPI counter 10.6, Mtb FBA inh 11.2 and UGM FP inh -0.7.
CCOC(=O)C1C2COc3cc(OC)ccc3C2N2C(=O)N(c3ccc(F)cc3)C(=O)[C@]12C (stereo not given in full) was read as Mtb hypoxia inh 1.7.
`CC(C)c1nc(NCCO)c(C#N)c2c1CCCC2` gave Mtb hypoxia inh 4.8, FadD28 FP inh -2.0, Rv3671c inh 1.0, GDH-TPI counter 38.8*, Mtb FBA inh 16.4 and UGM FP inh 1.7.
C=CCNC(=S)Nc1cccc2ccccc12 was read as Mtb hypoxia inh 16.3, FadD28 FP inh -2.4, Rv3671c inh 2.9, GDH-TPI counter -1.2, Mtb FBA inh 1.2 and UGM FP inh 0.1.
`O=C(O)COc1ccc2nsnc2c1Cl` gave FadD28 FP inh -2.6, Rv3671c inh -0.6, GDH-TPI counter 6.0, Mtb FBA inh 42.5* and UGM FP inh 8.8.
Screening COc1cccc(-c2c(C(=O)NN=Cc3ccsc3)nnn2-c2nonc2N)c1 returned Mtb hypoxia inh -1.1.

Bioassay records as filed in PubChem BioAssay.
